The structures appear in SMILES notation. Calls of active or inactive are those of the source. Rule for the calls: active = hit-call score of the fitted dose curve at least 0.9, where 1 is the maximum; inactive = score below 0.9.

The nature of this assay: CCTE_Mundy_HCI_Cortical_Synap_Neur_Matur_CellBodySpotCount: CCTE's Synaptogenesis and Neurite Maturation Assay in rat cortical cells for Cell Body Spot Count, Mundy Lab (AID 2284223). The procedure: CCTE_Mundy_HCI_Cortical_Synap&Neurite_Matur is a multiplexed, cell-based-readout assay that uses rat primary cortical cells with measurements taken at 288.33 hours after chemical dosing in a microplate: 96-well plate.CCTE_Mundy_HCI_Cortical_Synap_Neur_Matur_CellBodySpotCount is one of eight components of the CCTE_Mundy_HCI_Cortical_Synap&Neurite_Matur assay. It measures synaptogenesis and neurite maturation related to number of cell body-associated synapses (synaptophysin puncta) per neuron using High Content Imaging of fluorescently labelled markers.[…] Using a type of morphology reporter, loss -of-signal activity can be used to understand developmental effects.
Cells are plated onto 96 well plates and allowed 2 hr for attachment to the substrate. At days in vitro (DIV) 5, Cytosine Arabinoside (AraC) is added to arrest glial cell growth. Chemicals are dosed and a media change is performed at DIV 7 of differentiation and is continued through DIV 12 when the experiment is terminated. Cells are fixed with […] and Hoechst Dye. Cells are stained using Millipore Mouse anti-MAP2MAB3418 (1:800) and Millipore Rabbit anti-Synaptophysinsc-1750 (1:250) primary antibodies and Alexa Fluor-488 goat anti-mouse and AlexaFluor-546 goat anti-rabbit secondary antibodies to label neuronal cell nuclei, synapses and neurites. A Cellomics ArrayScan VTi HCS Reader is used for automated image acquisition and analysis of neurite outgrowth.
Consider `CN/C(=N\[N+](=O)[O-])NCc1cnc(Cl)s1`, for which the compound was called inactive. The same measure, in the same setting: the entry for `CCNC(=O)NC(=O)C(C#N)=NOC` is “inactive”; for `COP(=O)(OC)O/C(C)=C/C(=O)N(C)C` it is “inactive”. By AC50 is commonly meant the concentration at which the activity in the assay is half-maximal. Turning to `CO/N=C(/C1=NOCCO1)c1ccccc1Oc1ncnc(Oc2ccccc2Cl)c1F`, the AC50 was 3.26 µM (active).

Consider `CC1(C)C(C=C(Cl)Cl)C1C(=O)OC(C#N)c1cccc(Oc2ccccc2)c1` (stereo not drawn), for which the compound was classed as inactive.

In the case of `N#CN=C1SCCN1Cc1ccc(Cl)nc1`, the call was inactive.

Consider `CS(=O)(=O)c1cc(C(F)(F)F)ccc1C(=O)c1cnoc1C1CC1`, for which the compound was called inactive. With `O=C(Nc1ccccc1-c1ccc(Cl)cc1)c1cccnc1Cl`, the outcome was inactive.

On to `CS(=O)(=O)c1ccc(C(=O)C2C(=O)CCCC2=O)c([N+](=O)[O-])c1`, for which the result was inactive.

For `CNC(=O)Oc1cccc2ccccc12`, the result was inactive. Consider `Cc1c(COC(=O)[C@@H]2[C@H](/C=C(\Cl)C(F)(F)F)C2(C)C)cccc1-c1ccccc1`, for which the concentration at half-maximal activity (AC50) is 3.12 µM (active). On the same count and under the same terms, with `C=C(C)CN(CC)c1c([N+](=O)[O-])cc(C(F)(F)F)cc1[N+](=O)[O-]` the figure was 5.33 µM (active). Turning to `CCSC(=O)N1CCCCCC1`, the compound was called inactive. The same measure, in the same setting: the entry for `COC(=O)N(C(=O)N1CO[C@@]2(C(=O)OC)Cc3cc(Cl)ccc3C2=N1)c1ccc(OC(F)(F)F)cc1` is “inactive”; for `CCOP(=O)(OCC)Oc1nc(Cl)c(Cl)cc1Cl` it is “inactive”; for `COP(=S)(OC)SCn1nnc2ccccc2c1=O` it is “inactive”.

Turning to `CCN(CC)c1nc(C)cc(OP(=S)(OC)OC)n1`, the outcome was inactive. Still for that read-out and setting: with `CC(C)(C)C(=O)C(Oc1ccc(Cl)cc1)n1cncn1` (stereo not drawn) the entry was “inactive”.
